Experimental data: PubChem BioAssay (NCI)
The panel holds about 79,000 compounds, 15% with a hit somewhere; the sample as a whole holds those more often. Active and inactive are the calls of the source. Rule as the data show it: active = growth inhibition above about 70%; inactive = the rest.

Tests used:
[1] = NCI Yeast Anticancer Drug Screen. Data for the rad52 strain (AID 147);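 also: 0% = growth of vehicle-treated control cultures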; conditions: S. cerevisiae rad52 mutant growth inhibition, stronger effect = higher value
How it was run: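 Screen used a yeast mutant impaired in DNA repair. After compound exposure, growth was measured. Values reflect inhibition compared with vehicle-treated cells.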

[2] = NCI Yeast Anticancer Drug Screen. Data for the wt1 strain (AID 149);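 also: 0% = growth of vehicle-treated wt1 cultures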; conditions: S. cerevisiae wt1 strain (SPY 50644) growth inhibition, stronger effect = higher value
How it was run: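 Growth inhibition read against vehicle controls after compound exposure of the wt1 yeast strain.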

[3] = NCI Yeast Anticancer Drug Screen. Data for the rad50EPP+ strain (AID 151);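 also: 0% = growth of vehicle-treated control cultures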; conditions: S. cerevisiae rad50 mutant strain, stronger effect = higher value
How it was run: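 Exposing the rad50EPP+ strain to each compound, growth was compared with vehicle-only cultures to give inhibition.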

[4] = NCI Yeast Anticancer Drug Screen. Data for the mgt1 strain (AID 153); conditions: S. cerevisiae mgt1 mutant growth inhibition, stronger effect = higher value
How it was run: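 Genetically defined yeast (mgt1) treated with compound; inhibition of growth expressed against vehicle-treated controls.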

[5] = NCI Yeast Anticancer Drug Screen. Data for the mec2-1 strain (AID 157); conditions: S. cerevisiae mec2-1 strain, stronger effect = higher value
How it was run: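 Readout is yeast growth inhibition, normalised to vehicle-treated controls, in the mec2-1 strain exposed to compound.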

[6] = NCI Yeast Anticancer Drug Screen. Data for the rad14 strain (AID 159);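 also: 0% = growth of vehicle-treated control cultures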; conditions: S. cerevisiae rad14 strain growth inhibition, stronger effect = higher value
How it was run: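 Growth inhibition vs vehicle controls; genetically altered yeast strain (DNA damage repair defect) treated with test compounds.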

[7] = NCI Yeast Anticancer Drug Screen. Data for the sgs1 mgt1 strain (AID 161);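 also: 0% = growth of cultures given vehicle only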; conditions: S. cerevisiae sgs1 mgt1 strain, stronger effect = higher value
How it was run: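 Growth of a repair-deficient yeast mutant was monitored after compound treatment and expressed as inhibition relative to vehicle-treated cultures.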

[8] = NCI Yeast Anticancer Drug Screen. Data for the CLN2oe strain (AID 163);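 also: 0% = growth of vehicle-only control cultures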; conditions: S. cerevisiae CLN2oe strain, stronger effect = higher value
How it was run: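 Values reflect how much compound exposure reduced yeast growth, referenced to vehicle-exposed cells. Assay organism is a strain with a defined genetic change affecting cell-cycle control.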

[9] = NCI Yeast Anticancer Drug Screen. Data for the cln2 rad14 strain (AID 165);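 also: 0% = growth equal to vehicle treated cultures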; conditions: S. cerevisiae cln2 rad14 strain, stronger effect = higher value
How it was run: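 Relative to vehicle controls, growth inhibition of compound-treated cln2 rad14 yeast was recorded.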

[10] = NCI Yeast Anticancer Drug Screen. Data for the bub3 strain (AID 167); conditions: S. cerevisiae bub3 mutant strain, stronger effect = higher value
How it was run: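 Readout: yeast growth inhibition, expressed relative to vehicle-only wells. The test organism is a mutant strain from a panel with lesions in DNA repair or checkpoint genes.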

[11] = NCI Yeast Anticancer Drug Screen. Data for the wt2 strain (AID 169);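 also: 0% = growth of vehicle-treated yeast cultures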; conditions: S. cerevisiae wt2 strain growth inhibition, stronger effect = higher value
How it was run: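 Values express reduction in yeast growth under compound treatment, referenced to vehicle-treated cells.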

[12] = NCI Yeast Anticancer Drug Screen. Data for the mlh1 strain (AID 171);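 also: 0% = growth of vehicle-treated control cultures of the same strain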; conditions: S. cerevisiae mlh1 strain growth inhibition, stronger effect = higher value
How it was run: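 Steps: expose the defined-mutant yeast strain to compound; expose a parallel culture to vehicle; measure growth; express compound effect as inhibition relative to the vehicle culture.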

[13] = NCI Yeast Anticancer Drug Screen. Data for the sgs1 strain (AID 173);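 also: 0% = growth of vehicle-only control cultures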; conditions: S. cerevisiae sgs1 mutant, stronger effect = higher value
How it was run: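 Treat defined-mutant yeast with compound; measure growth; calculate inhibition relative to vehicle-treated cells.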

[14] = NCI Yeast Anticancer Drug Screen. Data for the mlh1 rad18 strain (AID 175); conditions: S. cerevisiae mlh1 rad18 strain growth inhibition, stronger effect = higher value
How it was run: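 Test agents were incubated with a yeast strain of defined genotype (DNA damage repair defect). Inhibition of growth was derived by comparison with vehicle-exposed cultures.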

[15] = NCI Yeast Anticancer Drug Screen. Data for the rad18 strain (AID 177); conditions: S. cerevisiae rad18 mutant growth inhibition, stronger effect = higher value
How it was run: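 A genetically defined yeast mutant impaired in DNA damage repair was treated with test compounds, then its growth was measured against cultures receiving vehicle alone.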

[16] = NCI Yeast Anticancer Drug Screen. Data for the rad50 strain (AID 155);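 also: 0% = growth of vehicle-only cultures of the same strain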; conditions: S. cerevisiae rad50 strain growth inhibition, stronger effect = higher value
How it was run: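 Readout: growth inhibition relative to vehicle-treated cultures. Compound exposure was carried out in a genetically defined yeast strain deficient in DNA damage repair.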

[17] = at 5.0 µM (retest, dose inferred, filed as 0.5)
[18] = at 50.0 µM (retest, dose inferred, filed as 5.0)

Measured: growth inhibition

Oc1ccc(NCn2c(=S)sc3ccccc32)cc1
inactive: [1]; at 1.2 µM -1% | [1]; at 3.7 µM -10% | [1]; at 11.0 µM -7% | [1]; at 33.0 µM 38% | [2]; at 1.2 µM -24% | [2]; at 3.7 µM -17% | [2]; at 11.0 µM -16% | [2]; at 33.0 µM 29% | [3]; at 1.2 µM -6% | [3]; at 3.7 µM -21% | [3]; at 11.0 µM -25% | [3]; at 33.0 µM -16% | [4]; at 1.2 µM 14% | [4]; at 3.7 µM 17% | [4]; at 11.0 µM 37% | [5]; at 1.2 µM 19% | [5]; at 3.7 µM 27% | [5]; [17] 63% | [5]; at 11.0 µM 26% | [6]; at 1.2 µM -11% | [6]; at 3.7 µM -8% | [6]; at 11.0 µM -6% | [6]; at 33.0 µM 62% | [7]; [17] 2% | [8]; at 1.2 µM -16% | [8]; at 3.7 µM -13% | [8]; at 11.0 µM -32% | [8]; at 33.0 µM 34% | [9]; [17] 58% | [9]; at 50.0 µM 40% | [10]; at 1.2 µM 14% | [10]; at 3.7 µM 32% | [10]; [17] 32% | [10]; at 11.0 µM 26% | [10]; at 33.0 µM 68% | [11]; at 1.2 µM -28% | [11]; at 3.7 µM -14% | [11]; at 11.0 µM -10% | [11]; at 33.0 µM 64% | [12]; at 1.2 µM -44% | [12]; at 3.7 µM -23% | [12]; at 11.0 µM -9% | [12]; at 33.0 µM 63% | [13]; at 1.2 µM 4% | [13]; at 3.7 µM 5% | [13]; at 11.0 µM 4% | [13]; at 33.0 µM 69% | [14]; [17] 51% | [14]; at 50.0 µM 63% | [15]; at 1.2 µM -1% | [15]; at 3.7 µM -5% | [15]; at 11.0 µM -11% | [15]; at 33.0 µM 48%
active: [1]; at 100.0 µM 97% | [2]; at 100.0 µM 97% | [3]; at 100.0 µM 82% | [4]; at 33.0 µM 87% | [4]; at 100.0 µM 98% | [5]; at 33.0 µM 84% | [5]; [18] 100% | [5]; at 50.0 µM 73.8% | [5]; at 100.0 µM 99% | [6]; at 100.0 µM 98% | [7]; [18] 99% | [7]; at 50.0 µM 91.2% | [8]; at 100.0 µM 97% | [9]; [18] 98% | [10]; [18] 98% | [10]; at 50.0 µM 73.2% | [10]; at 100.0 µM 98% | [11]; at 100.0 µM 97% | [12]; at 100.0 µM 97% | [13]; at 100.0 µM 96% | [14]; [18] 100% | [15]; at 100.0 µM 96%

CN1Cc2ccccc2/C=C\c2ccccc21
inactive: [1]; at 1.2 µM -3% | [1]; at 3.7 µM -4% | [1]; at 11.0 µM -1% | [1]; at 33.0 µM 25% | [1]; at 100.0 µM 39% | [2]; at 1.2 µM -3% | [2]; at 3.7 µM -2% | [2]; at 11.0 µM -3% | [2]; at 33.0 µM -4% | [2]; at 100.0 µM 7% | [3]; at 1.2 µM 0% | [3]; at 3.7 µM 9% | [3]; at 11.0 µM 23% | [3]; at 33.0 µM 36% | [16]; at 1.2 µM -6% | [16]; at 3.7 µM -10% | [16]; [17] -123% | [16]; at 11.0 µM -1% | [16]; at 33.0 µM 49% | [16]; at 50.0 µM 24.8% | [16]; at 100.0 µM 64% | [5]; at 1.2 µM 1% | [5]; at 3.7 µM 2% | [5]; [17] -47% | [5]; at 11.0 µM 1% | [5]; at 33.0 µM 1% | [5]; [18] 67% | [5]; at 50.0 µM 34.3% | [5]; at 100.0 µM -3% | [6]; at 1.2 µM -3% | [6]; at 3.7 µM -2% | [6]; at 11.0 µM 1% | [6]; at 33.0 µM 14% | [6]; at 100.0 µM 43% | [7]; [17] -57% | [7]; at 50.0 µM -5.4% | [8]; at 1.2 µM 0% | [8]; at 3.7 µM 2% | [8]; at 11.0 µM 3% | [8]; at 33.0 µM 2% | [8]; at 100.0 µM 3% | [10]; at 1.2 µM -2% | [10]; at 3.7 µM -1% | [10]; [17] -66% | [10]; at 11.0 µM 1% | [10]; at 33.0 µM 12% | [10]; at 50.0 µM -15.8% | [10]; at 100.0 µM 35% | [11]; at 1.2 µM 0% | [11]; at 3.7 µM 1% | [11]; at 11.0 µM 0% | [11]; at 33.0 µM -4% | [11]; at 100.0 µM 25% | [12]; at 1.2 µM 9% | [12]; at 3.7 µM 1% | [12]; at 11.0 µM -1% | [12]; at 33.0 µM -3% | [12]; at 100.0 µM 33% | [13]; at 1.2 µM 2% | [13]; at 3.7 µM 3% | [13]; at 11.0 µM 2% | [13]; at 33.0 µM 23% | [13]; at 100.0 µM 58% | [14]; [17] -109% | [14]; at 50.0 µM 22.6% | [15]; at 1.2 µM 0% | [15]; at 3.7 µM 2% | [15]; at 11.0 µM 15% | [15]; at 33.0 µM 47%
active: [3]; at 100.0 µM 71% | [16]; [18] 92% | [7]; [18] 90% | [10]; [18] 87% | [14]; [18] 89% | [15]; at 100.0 µM 78%
